# Assays:
# Assay in all cases: PBM binding z-score (relative to random genomic background probes); higher = stronger binding; sequences stand for … in GC…GCGATTGACAGCGTAGAATGAAGG
# [1] = tested on: FXR:RXRa (NR concentration 270 nM, RXRa partner concentration 90 nM)
# How it was run: (§1)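 Random background probes are the reference for binding z-scores. These scores derive from regression-normalized fluorescence on custom Agilent 4×180K protein-binding microarrays incubated 1 h with ligand-free nuclear receptor dimers. Binding was detected with antibodies against each partner (one per run).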
# [2] = tested on: LXRa:RXRa (NR concentration 270 nM, RXRa partner concentration 90 nM)
# How it was run: as §1
# [3] = tested on: LXRa homodimer (NR concentration 270 nM)
# How it was run: as §1
# [4] = tested on: LXRb:RXRa (NR concentration 270 nM, RXRa partner concentration 90 nM)
# How it was run: as §1
# [5] = tested on: LXRb homodimer (NR concentration 270 nM)
# How it was run: as §1
# [6] = tested on: PPARa:RXRa (NR concentration 270 nM, RXRa partner concentration 90 nM)
# How it was run: as §1
# [7] = tested on: PPARg:RXRa (NR concentration 180 nM, RXRa partner concentration 90 nM)
# How it was run: as §1
# [8] = tested on: PPARg:RXRa 270nM:90nM, anti-RXR (NR concentration 270 nM, RXRa partner concentration 90 nM)
# How it was run: as §1
# [9] = tested on: PPARg:RXRa 30nM:10nM, anti-RXR (NR concentration 30 nM, RXRa partner concentration 10 nM)
# How it was run: as §1
# [10] = tested on: PPARg:RXRa 90nM:30nM, anti-RXR (NR concentration 90 nM, RXRa partner concentration 30 nM)
# How it was run: as §1
# [11] = tested on: PPARg:RXRa DBDmut IVT, anti-RXR (DBD mutation: RXRa K156A/R161A, NR concentration 270 nM, RXRa partner concentration 90 nM)
# How it was run: as §1
# [12] = tested on: PPARg:RXRa IVT, anti-PPARg (NR concentration 270 nM, RXRa partner concentration 90 nM)
# How it was run: as §1
# [13] = tested on: PPARg DBDmut:RXRa IVT, anti-PPARg (DBD mutation: PPARg1 K132A/R137A, NR concentration 270 nM, RXRa partner concentration 90 nM)
# How it was run: as §1
# [14] = tested on: PPARg DBDmut IVT, anti-PPARg (DBD mutation: PPARg1 K132A/R137A, NR concentration 270 nM)
# How it was run: as §1
# [15] = tested on: PPARg homodimer (NR concentration 180 nM)
# How it was run: as §1
# [16] = tested on: PXR:RXRa (NR concentration 270 nM, RXRa partner concentration 90 nM)
# How it was run: as §1
# [17] = tested on: PXR homodimer (NR concentration 270 nM)
# How it was run: as §1
# [18] = tested on: RARa:RXR (NR concentration 270 nM, RXRa partner concentration 90 nM)
# How it was run: as §1
# [19] = tested on: RARa homodimer (NR concentration 270 nM)
# How it was run: as §1
# [20] = tested on: RARb:RXRa (NR concentration 270 nM, RXRa partner concentration 90 nM)
# How it was run: as §1
Sequence,PBM binding z-score [1],PBM binding z-score [2],PBM binding z-score [3],PBM binding z-score [4],PBM binding z-score [5],PBM binding z-score [6],PBM binding z-score [7],PBM binding z-score [8],PBM binding z-score [9],PBM binding z-score [10],PBM binding z-score [11],PBM binding z-score [12],PBM binding z-score [13],PBM binding z-score [14],PBM binding z-score [15],PBM binding z-score [16],PBM binding z-score [17],PBM binding z-score [18],PBM binding z-score [19],PBM binding z-score [20]
TCTAGTTGGTCAAAGTTCACACACTCGAAATGCG,3.96,4.54,4.63,3.66,1.36,5.5,9.83,9.2,8.79,9.75,2.57,4.89,1.12,1.12,3.54,5.09,4.01,5.1,2.77,3.83
GCTAGTTGGTCAGAAAAAGGTCACACACCGGTCG,2.95,3.7,3.13,3.75,0.434,4.21,1.74,3.02,0.669,2.14,0.771,2.29,-0.31,-0.0601,4.2,4.56,1.01,5.62,1.53,4.17
TTACCAAGGTGAAAGGTGGTTGATGCACGCCTTG,0.879,0.449,-0.508,0.171,-0.366,2.81,4.38,5.35,3.06,4.85,3.12,3.55,-0.573,-0.258,0.847,0.419,-0.541,1.35,0.211,1.5
CAAACTAGGTCAAGCGGTCAAAGTCCGCTTCCCG,5.13,4.54,4.1,2.97,0.774,5.57,8.35,7.55,5.13,7.38,8.54,8.61,4.37,1.14,3.03,2.21,0.102,3.33,0.747,4.62
AGAACGAGGGCAATGAATTGATAGCACGGGTGGC,0.314,0.102,-0.259,0.0164,-0.479,1.32,1.27,0.732,0.112,0.346,3.39,2.58,0.112,-0.0881,-0.139,0.372,0.123,0.568,0.175,2.01
CGAACTAGGTCATCCAGGACTGTGAATACATTGA,4.52,2.4,0.426,2.06,0.107,4.84,7.64,6.38,4.23,5.82,8.21,8.17,6.94,2.3,3.35,1.48,0.582,2.24,0.701,3.73
ATCTCTAGGTAAGACTCAGTTCAGTCAAGAACGC,0.474,0.647,0.721,0.685,0.923,0.293,0.116,0.136,0.155,0.184,1.92,1.14,0.571,0.277,1.18,1.32,1.41,0.474,1.34,0.511

# — the supplement of paper PMC6555819
